# Results taken from PubChem BioAssay (EPA / NIEHS).
# Activity calls are given as the source filed them. The calls were made as follows: active = hit-call score of the fitted dose curve at least 0.9, where 1 is the maximum; inactive = score below 0.9.
# Assay: ATG_NFI_CIS: Attagene CIS-FACTORIAL HepG2 Assay for human Nuclear Factor I (NFI) (AID 2282989)
# Conditions: HepG2 cis-regulatory reporter, NFI response element transcription; actives raise or lower the signal
# Procedure: ATG_CIS is a cell-based, multiplexed-readout assay that uses HepG2, a human liver cell line, with measurements taken at 24 hours after chemical dosing in a 24-well plate.ATG_NFI_CIS is one of 52 assay component(s) measured or calculated from the ATG_CIS assay. It is designed to make measurements of mRNA induction, a form of inducible reporter, as detected with fluorescence intensity signals by Reverse transcription polymerase chain reaction (RT-PCR) and Capillary electrophoresis technology.Data from the assay component ATG_NFI_CIS was analyzed into 1 assay endpoint. This assay endpoint, ATG_NFI_CIS, was analyzed with bidirectional fitting relative to DMSO as the negative control and baseline of activity. Using a type of inducible reporter, measures of mRNA for gain or loss-of-signal activity can be used to understand the reporter gene at the transcription factor-level as they relate to the gene NFIA. Furthermore, this assay endpoint can be referred to as a primary readout, because this assay has produced multiple assay endpoints where this one serves a reporter gene function. To generalize the intended target to other relatable targets, this assay endpoint is annotated to the dna binding intended target family, where the subfamily is nuclear factor I.
# Human liver HepG2 cells are transiently transfected with multiple reporter transcription units (MRTUs) in 6-well plates using FuGene 6 reagent (Roche; 3 ml FuGene/1 mg DNA). The MRTU constructs are regulated by a cis-regulating element (promoter). […] A major difference between the CIS and TRANS system is that in CIS activities of endogenous TFs are measured, whereas the TRANS assay evaluates changes in activities of exogenous, chimeric NR-Gal4 proteins. […] At the end of 24 hour incubation, total RNA was isolated using TriZol reagent (Invitrogen). The isolated RNA is then reverse-transcribed using oligo(dT) primer and Mo-MLV reverse transcriptase (Invitrogen) with DNAse I (Ambion) treatment for 30 min. The one-tenth of the produced cDNA was amplified by PCR using Taq DNA polymerase (Invitrogen) and two reporter sequence-specific primers. The PCR products were fluorescently labeled by primer extension with 6-arboxyfluorescein (6-FAM) 5'-labeled reporter sequence-specific primer (2 min at 95 C, 20 s at 68 C and 10 min at 72 C) and these products were digested with 5U of HpaI (New England Biolabs) for 2h at 37 C. The fragments were purified using Qiaquick PCR columns (Qiagen), analyzed on an ABI 3130xL genetic analyzer (Applied Biosystems) with peak positions identified by using a set of X-rhodamine (ROX)-labeled MapMarker1000 molecular weight standards (BioVentures). The raw capillary electrophoresis data was processed using Attagraph software (Attagene).
Structure (SMILES),outcome,AC50
COc1cc(CCC(C)=O)ccc1O,inactive,
CC(=O)OCCCc1ccccc1,inactive,
CCCCCc1ccco1,inactive,
CCCCCCCCCCCCCCCC(=O)OC/C=C(C)/C=C/C=C(C)/C=C/C1=C(C)CCCC1(C)C,inactive,
Nc1c(S(=O)(=O)O)cc(Br)c2c1C(=O)c1ccccc1C2=O,inactive,
CC(=O)C(C)O (stereo not given),inactive,
OCc1ccc(Cl)cc1Cl,inactive,
Clc1ccc(C(c2ccccc2Cl)C(Cl)Cl)cc1 (stereo not given),,34.7 µM (active)
OCCOCCN1CCN(C2=Nc3ccccc3Sc3ccccc32)CC1,inactive,
CC(C=O)Cc1ccc(C(C)(C)C)cc1 (stereo not given),inactive,
OCC#CCO,inactive,
CCOc1ccccc1O,inactive,
C1=CC2C3C=CC(C3)C2C1 (stereo not given),inactive,
COC(C)(C)CC(C)=O,inactive,
CC(C)(N=C=O)c1cccc(C(C)(C)N=C=O)c1,inactive,
C=Cc1ccc(C(C)(C)C)cc1,inactive,
COc1ccccc1N=Nc1c(S(=O)(=O)O)cc2cc(S(=O)(=O)O)cc(NC(C)=O)c2c1O,inactive,
BrCc1cccc(Oc2ccccc2)c1,inactive,
CCCCCCC(O)CCCCCCCCCCC(=O)O (stereo not given),inactive,
Cc1ccc2c(c1)C(=O)OC2=O,inactive,

Structure (SMILES),outcome,AC50
[O-]n1ccccc1=S.[O-]n1ccccc1=S.[Zn+2],inactive,
CC1C2CC(CC2C2CCCC(O)C2)C1(C)C (stereo not given),inactive,
CCCCCCCCCCCCN1CCCCCC1=O,inactive,
CC(O)C1CCCCC1 (stereo not given),inactive,
CN(C)CCOc1ccc(/C(=C(/CCCl)c2ccccc2)c2ccccc2)cc1,inactive,
C=C(C)C(=O)OCCOCCOCCOC(=O)C(=C)C,inactive,
CCN(CCN)c1cccc(C)c1,inactive,
C=C1CC[C@H](O)C/C1=C/C=C1\CCC[C@]2(C)[C@@H]([C@H](C)/C=C/[C@H](C)C(C)C)CC[C@@H]12,inactive,
Cc1ccc(S(N)(=O)=O)cc1,inactive,
CN(C)c1cccc(O)c1,inactive,
C=C(C)CNCC,inactive,
CCO/C=C1\N=C(c2ccccc2)OC1=O,inactive,
Nc1ccc(NCCO)c([N+](=O)[O-])c1,inactive,
CN(C)C(=O)Nc1ccc(Oc2ccc(Cl)cc2)cc1,inactive,
COC(=O)c1ccc(OC)cc1,inactive,
C[N+](C)(C)CCCCCC[N+](C)(C)C,inactive,
CCC1(c2ccccc2)C(=O)NCNC1=O,inactive,
Nc1ccc2cc(S(=O)(=O)O)cc(O)c2c1N=Nc1ccccc1C(F)(F)F,inactive,
CCCCCCCCCCCCCC(=O)OCC(O)CO (stereo not given),inactive,
c1ccc(CCc2ccccc2)cc1,inactive,
